The full ranking holds about 59,000 sequences; the median of the read-out is about -0.00055, and the lowest 2% start at about -2. This is one part of a sample in which the lowest values are shown more often than they occur.

A short description of the assay: Identification of proteins required for the processing of the EWS-FLI1 nascent transcript.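 Also: robust z of luciferase light less the median z of siRNAs with the same seed.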 The conditions noted are these: TC32 Ewing sarcoma NR0B1-luc vs CMV-luc (EWS-FLI1 target promoter against control promoter), 48 h; screened at 20 nM (by protocol). In outline:
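Three siRNAs per gene, each in a separate well at 20 nM, were transfected into TC32 cells bearing either reporter construct. Luminescence was measured two days on, and per-gene comparison relied on seed-corrected Z values.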
For the sequence UGGUUUAUCAGUUUCAAUG against ARCN1, the seed-corrected z-score was -4.37.

As for UUGGUAGACACCUCCUUGU against KRT13, the seed-corrected z-score is 0.268.

UGUCAAGUCGGGUUCACCC against CCDC97 gave a seed-corrected z-score of -0.229.

In the case of UCCUGGAUUGGGAAGGUGC against C9orf172, the seed-corrected z-score turned out to be -0.383.

On to UGCUCUUUUGCUUACGUGG against GAB1, for which the seed-corrected z-score was -1.74.

AAUGCUCCAAGACUGGAGG against PTCRA showed a seed-corrected z-score of -1.44.

The sequence UCUUUGCAAAGGGUAUGCC against IL17RE registered a seed-corrected z-score of -2.02.

The sequence UGAUCUCCAAUCACAUGCC against ARFGEF2 came in with a seed-corrected z-score of -0.117.

Take UGUUGUUCUUGACUGACUG against SNRPD2P1: the seed-corrected z-score was -4.32.

The sequence UUUGUAGAGAAGUUUCACC against ZNF517 yielded a seed-corrected z-score of 0.211.

Sequence UUCAGUUUAAAAUCGUUUC against CENPL registered a seed-corrected z-score of 0.133.

For the sequence UGAGGUCCACGAUAUCUAG against PYDC1, the seed-corrected z-score amounted to 0.555.

Take UUUUGAUUAACUCGAGGAG against TSSK1B: the seed-corrected z-score was 0.323.

Regarding UGCAGUUUGACGGUGCCUC against TMEM204, the seed-corrected z-score was determined as -0.467.

With AUAGUUGCCGGUGCUCACC against PICK1, the seed-corrected z-score is -3.04.

For the sequence UGUUGACUCACUGUAGGCU against LOC729683, the seed-corrected z-score is 0.842.

For UAUGUAACUGACAAUGACG against ADGRA3, the seed-corrected z-score turned out to be -0.447.

The sequence AAAGUAUCGGUAUUUGUCU against NDUFB9 registered a seed-corrected z-score of 0.025.

The sequence UAGGCGAAUACAGUUAGGG against PRDM11 had a seed-corrected z-score of -0.0836.

The sequence UUAUGCUUAGGUAACUUGC against AADACL3 registered a seed-corrected z-score of -3.87.

Turning to AAACAGUCCAUUAACUUCU against RBM38, the seed-corrected z-score is 0.257.

With UACACUUUCAAAAUCUCUC against ZNF845, the seed-corrected z-score worked out at 0.844.

In the case of AAAGAUUGAGGUGGUAUGC against YTHDF3, the seed-corrected z-score was -2.48.

The sequence AUAUCAAUUGUUAUCUUGC against ANKRD30A yielded a seed-corrected z-score of 0.895.

As for UUUGAGUACUCCAAGAUGU against C20orf96, the seed-corrected z-score turned out to be 0.627.

Turning to UUUUCGGCGUGUAUCCUCG against CHMP1B, the seed-corrected z-score was -0.617.

Take AAAGUGCCCAAAACGAUGG against ATP2B3: the seed-corrected z-score is 0.438.

With UCUGCUCCCACAAUGAAAC against RPLP0, the seed-corrected z-score was -2.42.

AUAGUGUAAAGAACAUCCG against HNRNPL came in with a seed-corrected z-score of 2.46.

As to UUACGCAUAAUUUCCGUCA against VAMP5, the seed-corrected z-score worked out at -0.171.

As for UUAGAGUCAUGCAUGAGGG against MROH7, the seed-corrected z-score was found to be -0.225.

Turning to UUUACGACGCAUCUCAGCC against ARCN1, the seed-corrected z-score is -2.64.

As to UACGUACUCAUUCUUCAGG against CMC2, the seed-corrected z-score worked out at -0.986.

The sequence UUAUUAUGUAUGCAUCUGG against LINC00632 had a seed-corrected z-score of -0.334.

UAUUGACCACAAUCGAGGC against PIGX registered a seed-corrected z-score of 1.23.

Consider UUUUUGAACAUGGUAACAG against RPL31P7, for which the seed-corrected z-score was 1.16.

As for UUCAAAUCCCUAUUAAAGC against ARFIP1, the seed-corrected z-score stood at 0.962.

AAUCUGCUUCUUUAAGUCG against RBBP6 had a seed-corrected z-score of -2.31.

UGCUCCAUCACAAAGGCGG against FN3K gave a seed-corrected z-score of 1.15.

Consider CGCGUACUGACGGAAACAC against RPS29P3, for which the seed-corrected z-score was 0.649.

As to UAGUGCUUAUCCUAGAAUC against KLK8, the seed-corrected z-score was 0.915.

The sequence UCUGGUUCCAGGUUGCUUA against SFXN3 displayed a seed-corrected z-score of -2.37.

For the sequence UAGUUAAUGGAGUAACUCC against KDM5C, the seed-corrected z-score was -0.0641.

In turn, AAAUGAUCUGGUUUCCUUC against OLFML1 registered a seed-corrected z-score of -0.829.

For UUUGUUCAUCACGAAAGUC against SDHAF3, the seed-corrected z-score was -0.383.

Sequence UCUAGUAUUACUGCUACUG against DDHD2 registered a seed-corrected z-score of 0.72.

AAAGGUUCACCACAUAGCC against SORL1: the seed-corrected z-score is -3.01.

Turning to AGUCAUUUAAACUUGAUCC against TMSB4X, the seed-corrected z-score was 0.898.

The sequence UAAUUGUCAUUACUAAGUG against SLC17A6 showed a seed-corrected z-score of -0.508.

The sequence ACUUGUAACAGAUCAGCUC against TKFC had a seed-corrected z-score of 0.791.

UGGUCAUUUGGUAUGAGGC against CAPRIN2 returned a seed-corrected z-score of 0.0796.

In the case of UUUCUUCCAACGCAGUCUG against MRPS23, the seed-corrected z-score was -2.67.

In turn, UUUGUGACCAGCAAUCUGC against PLA2G2F came in with a seed-corrected z-score of -0.775.

Sequence UUUAUCACCAGGUUAAGCC against GLUD1 came in with a seed-corrected z-score of -0.205.

AAAAUGAGAACGUAAAGUC against VN1R5 yielded a seed-corrected z-score of -0.139.

AAAAGGUAAACAGUGCUGG against HCAR1: the seed-corrected z-score was -2.61.

GUUACAUACCUUUUUCUCU against GTF2H2B had a seed-corrected z-score of 0.209.

As to UUUCCUUCCAACUCUGCGC against ZNF835, the seed-corrected z-score was determined as -1.63.

Turning to UUAUCUGGAAUGAACAAUG against PHF3, the seed-corrected z-score was found to be -0.486.

As for UCCUGCUUCCGGAAUAUCU against PNMA2, the seed-corrected z-score is -2.12.

Consider UUUGUGCCCUGCGUUUAUC against KCND3, for which the seed-corrected z-score is -0.731.

AUACUUGCAAACAAACUCC against RREB1 came in with a seed-corrected z-score of -1.3.

Sequence AAAUCCACAAUCCAGGGAG against SPATA31E2P returned a seed-corrected z-score of 0.176.

On to UUAUUUAUGUAGUUCAGGA against IZUMO4, for which the seed-corrected z-score is -1.87.

For the sequence AGGGUAUUUACCUUCUUGC against LOC729696, the seed-corrected z-score is -2.56.

AACCUGGUAAGUCUCGAUG against PPP2R2B gave a seed-corrected z-score of -0.459.

Take UCAGGAUCAAGCAUGUUCC against LOC645177: the seed-corrected z-score was -0.115.

UUUGUUACAAGCACCUACU against LOC730179 came in with a seed-corrected z-score of 0.536.

Regarding GAAGGUGCAGAUCUGUUUG against SCX, the seed-corrected z-score was -2.92.

In turn, UAGGAUUACAGCAAUCAUC against 11-Mar returned a seed-corrected z-score of 0.0159.

Turning to UUCGGUCUGCUAAUGCUGG against CNOT2, the seed-corrected z-score is 1.7.

AAUGGUGUUGCUCUUCUCC against ZNF23 yielded a seed-corrected z-score of 1.51.

Consider UCCAAGAUGAUUCCUCUCC against ZNF557, for which the seed-corrected z-score is -0.0489.

UUGACUAUAACCUGAAGCC against OTX2 showed a seed-corrected z-score of -2.79.

UGUUGUUGUGACAAAAUCG against EIF5 displayed a seed-corrected z-score of 0.296.

Consider AAGUUUUCCAACGUACUCU against IL4, for which the seed-corrected z-score came to 0.239.

In turn, UUGAUCAACAUAAUCAAGC against ASB14 showed a seed-corrected z-score of -0.125.

AAAGAUUAAGGUACCAUAG against OR5J2 returned a seed-corrected z-score of 0.72.

As to UGCCUUUGGAGGAUCUGCG against HLA-F, the seed-corrected z-score is -0.923.

Sequence ACAGUUGCCCUUGUCCUGG against LOC440292 displayed a seed-corrected z-score of -3.34.

UAUCUAAUUUUGGAAUCUC against VRK1 registered a seed-corrected z-score of -0.281.

In turn, AACUCUUCUAUGUCGAAUG against ZNF551 came in with a seed-corrected z-score of -0.267.

In turn, UUCCCGUAAACUUUCUCGC against KLF13 registered a seed-corrected z-score of 0.162.

With UAUGUGACGAGGGUCAUGC against THBS1, the seed-corrected z-score was -2.07.

With AACUAGAAUAAAGAAGAUG against SLC6A9, the seed-corrected z-score is 0.0838.

The record behind these values is PubChem BioAssay AID1159506 (National Center for Advancing Translational Sciences (NCATS), 2015).
